From PubChem BioAssay AID1159580 (chemical genetic matrix, 2015)
In all, about 5,500 compounds went through this assay and about 2,000 (36%) were called active. About 18% were inconclusive and are not listed. Rule as the data show it: active = normalized growth mostly below about 0.91 (no sharp cut-off); inconclusive = no clear call, values can overlap the other calls; inactive = mostly above about 0.92. Some of the results follow.

Assay: chemical genetic growth profiling, strain panel (AID 1159580);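 also: tested at 20 µM; growth read once vehicle control cultures reached saturation at 30 °C; 1 = growth at the plate median or of vehicle wells; lower values mean less growth of the strain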
Settings: S. cerevisiae deletion strains, growth OD

Measured: normalized growth

COc1ccc(CNC(=O)/C=C/c2ccc3[nH]cc(CCN(C)C)c3c2)cc1
inactive: locus YAL040C, strain CLN3, stronger effect = lower value 1.1 | locus YCL061C, strain MRC1 (second series), stronger effect = lower value 0.991 | locus YER002W, strain NOP16, stronger effect = lower value 0.997 | locus YGR078C, strain PAC10, stronger effect = lower value 0.987 | locus YMR263W, strain SAP30, stronger effect = lower value 0.98 | locus YNL153C, strain GIM3, stronger effect = lower value 0.985 | locus YNL175C, strain NOP13, stronger effect = lower value 1.01 | locus YNL197C, strain WHI3, stronger effect = lower value 1 | locus YNL224C, strain SQS1, stronger effect = lower value 0.986 | locus YOR083W, strain WHI5 (second series), stronger effect = lower value 1.01

COC(=O)CC1C(C)(C(=O)c2ccoc2)CC2OCC34C(CC(=O)OC)C5(C)CC36OC3(C)OC1(C(OC(C)=O)C6(OC(C)=O)C5OC(=O)C(C)C)C24O3 (configuration not stated)
inactive: locus YAL021C, strain ccr4, stronger effect = lower value 0.995 | locus YAL026C, strain drs2, stronger effect = lower value 0.967 | locus YAL030W, strain snc1, stronger effect = lower value 0.975 | locus YBL061C, strain skt5, stronger effect = lower value 0.978 | locus YBR009C, strain hhf1, stronger effect = lower value 0.949 | locus YBR023C, strain chs3, stronger effect = lower value 0.987 | locus YBR171W, strain sec66, stronger effect = lower value 0.981 | locus YBR231C, strain swc5, stronger effect = lower value 0.993 | locus YBR279W, strain paf1, stronger effect = lower value 0.996 | locus YCL011C, strain gbp2, stronger effect = lower value 0.972 | locus YCL016C, strain dcc1, stronger effect = lower value 0.99 | locus YCL061C, strain MRC1, stronger effect = lower value 0.995 | locus YCL069W, strain vba3, stronger effect = lower value 0.979 | locus YCR088W, strain abp1, stronger effect = lower value 0.983 | locus YDL005C, strain med2, stronger effect = lower value 0.97 | locus YDL040C, strain nat1, stronger effect = lower value 0.986 | locus YDR001C, strain nth1, stronger effect = lower value 0.986 | locus YDR069C, strain doa4, stronger effect = lower value 0.99 | locus YDR137W, strain rgp1, stronger effect = lower value 0.975 | locus YDR159W, strain sac3, stronger effect = lower value 0.968 | locus YDR195W, strain ref2 0.944 | locus YDR297W, strain sur2, stronger effect = lower value 0.978 | locus YDR334W, strain swr1, stronger effect = lower value 0.969 | locus YDR335W, strain msn5, stronger effect = lower value 0.987 | locus YDR392W, strain spt3, stronger effect = lower value 0.911 | locus YEL003W, strain gim4, stronger effect = lower value 0.971 | locus YEL037C, strain rad23, stronger effect = lower value 0.967 | locus YEL061C, strain CIN8 (second series), stronger effect = lower value 0.975 | locus YER015W, strain faa2, stronger effect = lower value 0.987 | locus YER016W, strain bim1, stronger effect = lower value 0.98 | locus YER111C, strain swi4, stronger effect = lower value 0.959 | locus YER155C, strain BEM2 (second series), stronger effect = lower value 1.01 | locus YFR010W, strain ubp6, stronger effect = lower value 0.978 | locus YGL167C, strain pmr1, stronger effect = lower value 0.959 | locus YGL173C, strain kem1, stronger effect = lower value 0.97 | locus YGL227W, strain vid30, stronger effect = lower value 0.97 | locus YGL240W, strain doc1, stronger effect = lower value 0.988 | locus YGL253W, strain hxk2, stronger effect = lower value 0.966 | locus YHR013C, strain ard1, stronger effect = lower value 0.952 | locus YHR027C, strain rpn1, stronger effect = lower value 0.985 | locus YHR142W, strain chs7, stronger effect = lower value 0.994 | locus YJL092W, strain hpr5, stronger effect = lower value 0.987 | locus YJL095W, strain BCK1 (second series), stronger effect = lower value 0.993 | locus YJL115W, strain asf1, stronger effect = lower value 0.988 | locus YJL129C, strain trk1, stronger effect = lower value 0.975 | locus YJL154C, strain vps35, stronger effect = lower value 0.984 | locus YJL164C, strain tpk1, stronger effect = lower value 1 | locus YJL166W, strain qcr8, stronger effect = lower value 0.996 | locus YJL187C, strain SWE1, stronger effect = lower value 0.984 | locus YKL160W, strain elf1, stronger effect = lower value 1.01 | locus YKR026C, strain gcn3, stronger effect = lower value 0.976 | locus YKR091W, strain srl3, stronger effect = lower value 0.96 | locus YLL001W, strain dnm1, stronger effect = lower value 1.01 | locus YLL026W, stronger effect = lower value 0.993 | locus YLL041C, strain sdh2, stronger effect = lower value 0.996 | locus YLR027C, strain aat2, stronger effect = lower value 0.982 | locus YLR221C, strain rsa3, stronger effect = lower value 0.999 | locus YLR258W, strain gsy2, stronger effect = lower value 0.964 | locus YLR262C, strain YPT6 (second series), stronger effect = lower value 0.983 | locus YLR320W, strain mms22, stronger effect = lower value 0.993 | locus YLR342W, strain FKS1, stronger effect = lower value 0.963 | locus YLR357W, strain rsc2, stronger effect = lower value 1.02 | locus YLR370C, strain arc18, stronger effect = lower value 0.981 | locus YLR384C, strain iki3, stronger effect = lower value 0.97 | locus YML120C, strain ndi1, stronger effect = lower value 0.987 | locus YMR058W, strain fet3, stronger effect = lower value 0.975 | locus YMR125W, strain sto1, stronger effect = lower value 0.995 | locus YMR129W, stronger effect = lower value 0.966 | locus YMR205C, strain PFK2, stronger effect = lower value 0.957 | locus YMR231W, strain pep5, stronger effect = lower value 0.977 | locus YNL071W, strain lat1, stronger effect = lower value 0.982 | locus YNL209W, strain ssb2, stronger effect = lower value 0.988 | locus YNL248C, strain rpa49, stronger effect = lower value 1.02 | locus YNL322C, strain KRE1 (second series), stronger effect = lower value 0.969 | locus YNR049C, strain mso1, stronger effect = lower value 0.973 | locus YOR001W, strain rrp6, stronger effect = lower value 1.04 | locus YOR070C, strain gyp1, stronger effect = lower value 1.03 | locus YOR080W, strain dia2, stronger effect = lower value 0.982 | locus YOR083W, strain WHI5, stronger effect = lower value 1.01 | locus YOR106W, strain vam3, stronger effect = lower value 0.991 | locus YOR265W, strain rbl2, stronger effect = lower value 0.992 | locus YOR270C, strain vph1, stronger effect = lower value 0.856 | locus YOR290C, strain snf2, stronger effect = lower value 0.895 | locus YPL051W, strain arl3, stronger effect = lower value 0.993 | locus YPL078C, strain atp4, stronger effect = lower value 0.99 | locus YPL106C, strain sse1, stronger effect = lower value 0.985 | locus YPL240C, strain hsp82, stronger effect = lower value 0.947
